Assay results: PubChem BioAssay

Assay: E. coli growth modulation, two-sided OD650, primary screen, E. coli filamentation project, strain DRC41, 24 h (AID 1093);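 further: MC1000 strain lacking acrAB efflux and sulA so SOS filamentation is blocked; test concentration not given here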
Conditions: OD650, 24 h, higher = more signal, called active from +8 up or from −8 down

z-score, inactive:
CCOC(=O)NN=C1C[C@@H](O)[C@@H](O)[C@@H]2[C@@H]3C(=O)N([C@@H](C)c4ccccc4)C(=O)[C@@H]3CC[C@@H]12 0.667, COC(=O)[C@@H]1CC[C@H](C)[C@@H](c2ccc(C)cc2)N1C(=O)c1ccc(C=NO[C@@H](C)c2cn([C@H](CO)Cc3ccccc3)nn2)cc1 1.35, O=C1CCCC=C1C(O)CCOC(c1ccccc1)(c1ccccc1)c1ccccc1 (configuration not stated) -0.0634, COC(=O)CC=C[C@@H](C)[C@@H]1C=C[C@H](O)[C@@H](CO)O1 0.426, C[C@@H](ON=C1[C@H]2CCn3c(=O)n(-c4ccccc4)c(=O)n3[C@H]2[C@H](O)[C@@H]2O[C@H]12)c1cn([C@@H]2COC[C@H]2O)nn1 0.389, CO[C@@H]1COC(=O)[C@H](CCSC)NC(=O)CC=C[C@@H](C)COC(=O)CCC[C@H]1C -0.0886, COc1cccc([C@@H]2Oc3ccc(OC)cc3C(=O)[C@H]2O)c1 0.349, C=CC1=C[C@H](O)[C@@H]2O[C@@H]2C12OCCCO2 -0.0339, CCOC(=O)NN=C1C[C@@H](O)[C@@H](O)[C@@H]2[C@@H]3C(=O)N(Cc4ccccc4)C(=O)[C@@H]3CC[C@H]12 -0.127, COC(=O)[C@@H]1CC[C@H](C)[C@@H](c2ccc(C)cc2)N1C(=O)c1ccc(C=NO[C@H](C)c2cn([C@H](CO)Cc3ccccc3)nn2)cc1 -0.551, COc1cc(O)c(C(=O)C=Cc2ccc3c(c2)OCO3)c(OC)c1 0.75, CCOC(=O)[C@H](CC(C)C)NC(=O)CCC1CC(OC(=O)NCc2cccc3ccccc23)CC2(CCCC(COC(=O)NCC3CCCCC3)O2)O1 (some centres not stated) -0.683, Cc1cc2c(c(=O)o1)[C@@H](O)[C@H]1O[C@H]1C2=O -1, Cc1ccc(S(=O)(=O)NC(CCc2ccccc2)CC(=O)C(C)(C)C)cc1 (configuration not stated) 0.361, C[C@@H](c1ccccc1)N1C(=O)[C@H]2[C@H]3[C@H](O)[C@H](O)CC(=NO[C@@H]4O[C@H](CO)[C@@H](O)[C@H](O)[C@H]4O)[C@@H]3CC[C@H]2C1=O 0.345, CCN1C(=O)[C@@H]2[C@H]3C(=CC[C@@H]2C1=O)C1(OCCCO1)[C@H]1O[C@H]1[C@H]3O -0.0556, CCOC(=O)[C@H](CC(C)C)NC(=O)CCC1CC(OC(=O)NCc2cccc3ccccc23)CC2(CCCC(COC(=O)NCCCN3CCCC3=O)O2)O1 (some centres not stated) -0.165, CC(=O)OC[C@H]1OC(ON=CC[C@@H]2C=C[C@H](OC(C)=O)[C@@H](COC(C)=O)O2)[C@H](OC(C)=O)[C@@H](OC(C)=O)[C@@H]1OC(C)=O (some centres not stated) -0.16, COc1ccc(O[C@@H]2[C@H](O)CO[C@@H]2C=Cc2ccccc2)cc1 0.0038, O=C1[C@H]2[C@H]3[C@H](O)[C@H](O)CC(=NOC[C@@H](O)COCc4ccco4)[C@H]3CC[C@H]2C(=O)N1C[C@@H]1CCCO1 0.0018, CC(C)=CCCC(C)=CCON=C1C[C@@H](O)[C@@H](O)[C@@H]2[C@@H]3C(=O)N(C(C)(C)C)C(=O)[C@@H]3CC[C@@H]12 -0.636, C#CCCCON=C1C[C@@H](O)[C@@H](O)[C@@H]2[C@@H]3C(=O)N(CCC(=O)OCC)C(=O)[C@@H]3CC[C@H]12 0.299, C[C@H]1CC[C@H]2C(=O)O[C@H](COc3ccc(C(C)(C)C)cc3)CN2[C@@H]1c1ccc(Br)cc1 -0.535, CC(C)=CCCC(C)=CCON=C1C[C@@H](O)[C@@H](O)[C@@H]2[C@@H]3C(=O)N(c4cccc(Oc5ccccc5)c4)C(=O)[C@@H]3CC[C@@H]12 0.951, COc1ccc(O[C@H]2C=C[C@@H](c3ccccc3)O[C@@H]2COC(=O)CCC(C)=NOC(C)CN2CCCc3nc(C)c(C)cc32)cc1 (some centres not stated) 1.43, COC(=O)[C@H](C)NC(=O)CCC1CC(OC(=O)NCc2cccc3ccccc23)CC2(CCCC(COC(=O)NCC(c3ccccc3)c3ccccc3)O2)O1 (some centres not stated) 0.0609, C=COC[C@@H]1CN2[C@@H](CC[C@@H](C)[C@@H]2c2ccc(Br)cc2)C(=O)O1 -0.756
